Measured values published in PubChem BioAssay AID588851 (Broad Institute, 2011).
Potency and affinity values are given separately. Records with an inconclusive call do not appear. Entries that show only a call come without a potency. Calls of active or inactive are those of the source.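 How the source made its calls: active means compounds that lower the signal with a fitted half-maximal concentration at most ten times the top valid dose; inconclusive means flat curve with moderate inhibition, or an unreliable fit; inactive means the rest.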

Biological target: CAAX prenyl protease 2 (Saccharomyces cerevisiae (strain ATCC 204508 / S288c)) (UniProt Q03530)
Sequence (Q03530 whole entry, looked up): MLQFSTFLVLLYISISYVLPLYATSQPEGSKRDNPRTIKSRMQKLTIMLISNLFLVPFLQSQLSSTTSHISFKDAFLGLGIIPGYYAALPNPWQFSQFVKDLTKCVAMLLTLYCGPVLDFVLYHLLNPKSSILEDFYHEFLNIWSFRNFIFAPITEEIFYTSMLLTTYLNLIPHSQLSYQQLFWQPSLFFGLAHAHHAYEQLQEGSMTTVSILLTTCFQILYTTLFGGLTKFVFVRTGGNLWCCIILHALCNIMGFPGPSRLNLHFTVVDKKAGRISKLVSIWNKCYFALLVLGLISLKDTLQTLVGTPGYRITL
Test: yeast Rce1 CaaX protease inhibitors, dose response, biochemical, plate reader, dry powder retest (AID 588851)

How did the outcome turn out when `O=C(CCNC(=O)N1CC(=O)Nc2ccccc21)NCCc1cccc(F)c1` was run?
Its outcome is “inactive”.
